Experimental data taken from the supplement of paper PMC6555819.

Assays:
Experiment in all cases: PBM binding z-score (relative to random genomic background probes); higher = stronger binding; sequences stand for … in GC…GCGATTGACAGCGTAGAATGAAGG
[1] = test system: RARb homodimer (NR concentration 270 nM)
Procedure, shortened: (§1)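 Binding z-scores were set against random background probes. The data came from custom Agilent 4×180K protein-binding microarrays carrying double-stranded probes with 34-nt variable regions, incubated 1 h with ligand-free nuclear receptor dimers. Partner-specific antibodies detected binding, and scanned fluorescence was regression-normalized.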

[2] = test system: RARg:RXRa (NR concentration 270 nM, RXRa partner concentration 90 nM)
Procedure, shortened: as §1

[3] = test system: RARg homodimer (NR concentration 270 nM)
Procedure, shortened: as §1

[4] = test system: RXRa DBDmut IVT, anti-RXR (DBD mutation: RXRa K156A/R161A, NR concentration 90 nM)
Procedure, shortened: as §1

[5] = test system: RXRa homodimer (NR concentration 180 nM)
Procedure, shortened: as §1

[6] = test system: THRa:RXRa (NR concentration 90 nM, RXRa partner concentration 90 nM)
Procedure, shortened: as §1

[7] = test system: THRa homodimer (NR concentration 90 nM)
Procedure, shortened: as §1

[8] = test system: VDR homodimer (NR concentration 270 nM)
Procedure, shortened: as §1

Row | Sequence | PBM binding z-score [1] | PBM binding z-score [2] | PBM binding z-score [3] | PBM binding z-score [4] | PBM binding z-score [5] | PBM binding z-score [6] | PBM binding z-score [7] | PBM binding z-score [8]
1 | CAAACTAGGTCAAGAGGTCCAAGTCCGCTTCCCG | 3.2 | 4.03 | 4.37 | 1.42 | 2.65 | 2.55 | 0.871 | 1.74
2 | AATACAGGGTCATCGTGGGCCAGAGTACGCACAG | 3.78 | 5.59 | 4.97 | 3.19 | 6.45 | 4.44 | 1.46 | 3.9
3 | TTACCAAGGTGAAGGTCGTTAATCCCTCTGTAGA | 1.62 | 1.07 | 0.814 | -0.0664 | 1.54 | 2.22 | 0.878 | 0.939
4 | GGAACGACGGCAAAGTTGATAGCATCTGTCGACG | -0.736 | -0.162 | -0.0781 | -0.543 | 0.157 | -0.802 | -1.24 | -0.637
5 | CCGACTGGGGCACGGTTACCATAACGCACAGCCA | 0.696 | 0.548 | 1.13 | -1.14 | 0.163 | -0.214 | -0.521 | -0.442
6 | TCTAGCAGGCCAGAGGGTCACTCATGAGGTACGG | 2.62 | 2.59 | 2.22 | -0.0474 | 2.55 | 1.59 | -0.102 | 0.736
7 | CGTCAAAGTTCAACTAAGGTAACGTACAGCACGC | 4.47 | 6.1 | 6.82 | 4.86 | 5.14 | 5.27 | 2.13 | 4.15
8 | ACTTACGGGTCAACGAGGTGATAGCACGCGTATA | 2.98 | 5.26 | 4.83 | 2.19 | 5.47 | 3.86 | 0.952 | 1.81
9 | TGAATGAGGTTATAAGATCAGAGAACGTTGCAAA | -0.136 | 1.39 | 0.985 | 0.35 | 1.74 | 1.55 | -0.514 | 0.234
10 | ATCTCTAGGTAAAGATAGTTCAGCGAATGCAAAT | 1.42 | 0.793 | 0.971 | -0.00603 | 0.377 | 0.867 | -0.0177 | 0.508
11 | CGTCCAAGGTCAGAGAGGTCAGTGCATGCCGAGT | 5.13 | 6.03 | 6.95 | 3.49 | 5.11 | 4.21 | 2.91 | 6.02
12 | ATCTCTAGGTAAAGATAGGTCAGTGAATGCAAAT | 2.4 | 1.84 | 1.85 | 0.189 | 1.2 | 2.02 | 0.451 | 0.412
13 | CAAACTGGGTCAAGGTCAAAGTCGGTTTGTGCCA | 4.97 | 5.77 | 6.18 | 3.04 | 5.91 | 4.27 | 3.47 | 4.24
14 | GCTAGCAGGCCATTTGGGTCACTCCATGACGGGC | 1.6 | 0.733 | 1.19 | 0.0531 | 0.716 | 1.61 | 0.324 | 0.419
15 | ACTAGCAGGCCACGGGTCACTCAAGATTAGTCCG | 2.64 | 2.22 | 2.04 | 0.0998 | 2.18 | 1.85 | 0.298 | 0.215
16 | CCTAGCAGGCCAGGGACACTCAAGCATTTCGCTT | 0.112 | -0.238 | -0.144 | -0.269 | -0.377 | 0.512 | 0.193 | -0.34
17 | CCTTACGGGTCACGAGGGTATAGCACGACGAGCG | 3.35 | 5.85 | 5.72 | 0.613 | 6.79 | 3.56 | 0.0461 | 1.29
18 | GCGACTGGGGCATCAGCAGGTTACCCTAACTTAA | 0.901 | 0.748 | 0.106 | -0.65 | 0.381 | 1.29 | 0.628 | -0.558
19 | TCTAGTTGGTCAAAGGTGACACACTCGAAATGCG | 2.21 | 2.9 | 1.95 | 1.03 | 3.06 | 1.7 | 0.635 | 0.44
20 | AGAATGAGGTTATACGTAGATCAGGGAGGAAAGT | 0.93 | 1.79 | 1.27 | 1.87 | 2.27 | 2.24 | 0.817 | 1.09
21 | TCAGACAGGCGAAGGTAACTCAGGTACGCAGTCG | -0.405 | -0.089 | -0.377 | 0.863 | 0.579 | 0.951 | -0.297 | -0.35
22 | AACGAAAGGTCGTGAGGTGAGTATACAGAAAGGC | 3.14 | 4.62 | 3.99 | 1.68 | 5.2 | 3.55 | 1.33 | 0.812
23 | CTAACTAGGTCAGAACAGGACAGTGAAGGATGAT | 2.03 | 1.85 | 3.26 | 0.797 | 1.07 | 3.55 | 0.222 | -0.144
24 | TCTATTAGTTGAAGGGCAATCGACGAGTCCGTTT | 0.87 | 0.355 | 0.467 | 1.61 | 0.559 | 0.0989 | -0.0938 | 1.42
25 | CCGACTGGGGCAAGGTTACGATAACGCACAGCCA | 1.22 | 1.18 | 1.56 | -0.192 | 1.47 | 1.28 | 0.056 | -0.241
26 | TTCCCAAGGTGAGCTGAGGTCGTTGATCCAACTC | 1.95 | 1.28 | 0.949 | 0.117 | 1.34 | 4.52 | 2.4 | 2.61

Row | Sequence | PBM binding z-score [1] | PBM binding z-score [2] | PBM binding z-score [3] | PBM binding z-score [4] | PBM binding z-score [5] | PBM binding z-score [6] | PBM binding z-score [7] | PBM binding z-score [8]
27 | TCTGCCAGGTCAACGATGGTCAGCTAATCTGCTA | 3.43 | 4.4 | 5.08 | 1.41 | 3.42 | 3.55 | 1.7 | 0.359
28 | GCTAGCAGGCCATTTGGGGCACTCAATGACGGGC | -0.0146 | -0.154 | 0.3 | -0.299 | -0.112 | 0.771 | -0.695 | -0.274
29 | CCGAGTAGGTTATGGGGCATTCAGGCAACGGTGA | 1.08 | 0.469 | 0.552 | 0.0295 | 0.728 | 0.503 | 0.317 | -0.196
30 | GATACAGGGACAAGGCCAGAGTACGCGTATTGAT | 0.843 | 0.288 | 1.06 | -0.24 | 0.00121 | 0.874 | 0.292 | 0.46
31 | CCTACTGGGCCAGTCAGAGGTCATTGATCATATG | 3.65 | 3.94 | 2.79 | 0.705 | 3.71 | 2.94 | 1.03 | 3.27
32 | TCGATTAGGTTAGGGGCATTCAGAATGGCGTCGA | 1.25 | 0.511 | 0.723 | 1.34 | 0.857 | 1.33 | 0.776 | 1.08
33 | GTACCAAGGTGAATAGATCGTTGATGAGTAGGCG | 0.231 | 0.664 | 0.719 | -0.335 | 0.634 | 1.03 | 0.372 | -0.106
34 | ATCTCTAGGTAAGACTCAGTTCAGTGAAGAACGC | 0.723 | 0.0914 | 0.115 | 0.479 | -0.0944 | 0.922 | 0.796 | 1.42
35 | CCTGCTAGGTCATGGTCACCTAATCTACAGTATG | 3.43 | 4.1 | 4.93 | 1.77 | 3.5 | 3.13 | 1.78 | 0.622
36 | TAGCCTAGGTCTGATCGGGCCAGTATACGCTATA | -0.807 | -0.244 | -0.187 | -1.28 | -0.358 | 0.71 | -0.845 | -0.912
37 | TCTATTAATTGAAGGGCAACCGACGAGTCCGTTT | 1.05 | 0.656 | 0.454 | 1.24 | 0.717 | 0.258 | 0.559 | 2.19
38 | ATATGTAGGTTAGCTGGGGTCATTTAGACTAGGC | 3.75 | 3.88 | 2.65 | 2.15 | 5.02 | 5.36 | 3 | 4.51
39 | CCTTACGGGTCACTGACAGGTTAAAGCATTTGGA | 3.06 | 6.25 | 5.25 | 1.51 | 5.63 | 2.9 | -0.0327 | 0.937
40 | CCTAACGGGTCACTGACAGGTTATAGCATTTGGA | 2.94 | 5.4 | 4.16 | 1.48 | 4.09 | 2.46 | -0.159 | 0.931
41 | TCTTTTAGTTGAAGGGCAACCGACGAGTCCGTTT | 1.24 | 0.599 | 0.744 | 1.5 | 0.842 | 0.355 | -0.174 | 1.29
42 | CCGAGTACGTTATGGGGCATTCAGGCAACGGTGA | 0.358 | -0.121 | -0.0152 | 3 | -0.121 | 0.188 | -0.521 | 1.4
43 | TTACCAAGGTGAAGTTCGTTGATCCCTCTGTAGA | 1.18 | 0.78 | 0.824 | 1.02 | 0.97 | 1.8 | 0.676 | 1.66
44 | ATCGAAAGGTCGATGAGGTGAGTATACACCGTTT | 2.52 | 3.5 | 3.32 | 0.841 | 3.56 | 3.75 | 0.943 | 1.17
45 | ACAGACAGGTGATGAAGGTAACACAGGCTATCAT | 0.929 | 0.674 | 0.747 | -0.108 | 0.817 | 0.695 | 0.246 | 0.22
46 | ATATGTAGGTTACATCCGGCTCATTCAGGCTATG | 0.467 | 0.906 | 1.15 | 0.846 | 0.829 | 1.09 | 0.4 | 0.27
47 | ATCTCTAGGAAAAGTTCAGTGAAAGATCGATAGA | 2.13 | 1.53 | 1.87 | 1.03 | 0.695 | 0.532 | -0.316 | 1.66
48 | TCAGACAGGTGAACGTAACTCAGGTACGCAGTCG | 0.813 | 0.793 | 0.768 | 0.94 | 1.32 | 0.679 | 0.264 | 0.361
49 | ACAGACAGGTGATGAAGGTAACTCAAGCTATCAT | 0.13 | 0.288 | 0.537 | -0.0436 | 0.166 | 0.289 | -0.0849 | -0.318
50 | CCGACTGGGGCAAGGTTACCATTACGCACAGCCA | 1.42 | 0.911 | 1.17 | -0.427 | 1.03 | 1.09 | 0.435 | 0.338
51 | AGAACGAGGGCAATGAGCTGATAGCACGGGTGGC | 0.707 | 1.15 | 1.22 | 1.19 | 0.871 | 0.598 | -0.379 | 0.597
52 | ATATGTAGGTTAGCTGGGGTGATTCAGACTAGGC | 1.08 | 0.84 | 0.761 | 0.484 | 0.872 | 4.14 | 1.26 | 0.601
